These results are taken from PubChem BioAssay AID1851 (National Center for Advancing Translational Sciences (NCATS), 2009).

In all, about 16,000 compounds went through this assay and about 2,600 (16%) were called active. Roughly 20% stayed inconclusive and do not appear here. Calls follow the shape of the dose curve; as a rule, active = well fitted curve in the direction sought with a large enough effect; inconclusive = small, poorly fitted or top-dose-only effect, or effect the other way; inactive = no such curve, though single readings can be large or run the other way. The list is a sample of the results.
% is scaled to controls: 0 for no effect and ±100 for the full control effect.

This test deals with Cytochrome P450 2D6 (Homo sapiens) (UniProt P10635). Put plainly: Cytochrome panel assay with activity outcomes. Conditions: recombinant CYP, pro-luciferin dealkylation, luminescence, p450-cyp2d6; series mostly up to 57.1 µM.
Chain of Cytochrome P450 2D6 (Homo sapiens) (P10635 whole entry, looked up): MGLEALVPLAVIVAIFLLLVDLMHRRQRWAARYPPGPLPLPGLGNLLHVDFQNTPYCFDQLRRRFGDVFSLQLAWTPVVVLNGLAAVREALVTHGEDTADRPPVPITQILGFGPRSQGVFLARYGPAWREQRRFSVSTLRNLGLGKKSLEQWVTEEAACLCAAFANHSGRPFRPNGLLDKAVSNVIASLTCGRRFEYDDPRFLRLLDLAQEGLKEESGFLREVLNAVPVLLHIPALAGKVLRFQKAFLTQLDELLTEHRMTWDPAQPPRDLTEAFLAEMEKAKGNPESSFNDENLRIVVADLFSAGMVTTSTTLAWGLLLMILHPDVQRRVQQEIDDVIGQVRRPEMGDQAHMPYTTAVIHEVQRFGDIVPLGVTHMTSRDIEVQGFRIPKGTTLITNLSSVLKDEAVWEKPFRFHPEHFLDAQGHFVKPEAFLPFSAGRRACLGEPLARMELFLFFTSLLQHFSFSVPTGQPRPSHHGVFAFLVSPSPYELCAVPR
`COC(=O)C/C=C\[C@@H](C)[C@@H]1C=C[C@H](OC(C)=O)[C@H](COC(C)=O)O1`: the activity, negative = inhibition was 13.8% [at 11.4 µM] (inactive). As usually defined, the AC50 is the concentration at which the activity in the assay is half-maximal. With `CC(C)CN1CCCC2(CCN(S(=O)(=O)c3ccccc3)CC2)C1`, the AC50 result was “inactive”. `CC(C)SC(=N)N`: the AC50 result is “inactive”. Turning to `CO/N=C/c1ccc(N2CCN(C(=O)c3ccc(Cl)cc3Cl)CC2)c([N+](=O)[O-])c1`, the AC50 result is “inactive”. For the molecule `Cc1c(NC(=O)Cn2ccc([N+](=O)[O-])n2)c(=O)n(-c2ccccc2)n1C`, the AC50 result was “inactive”. As to `C[C@@H](C(=O)O)c1ccc(C[C@@H]2CCCC2=O)cc1`, the AC50 entry is “inactive”. As to `CN(C)S(=O)(=O)c1ccc(NC(=O)c2cc(F)c(F)cc2Cl)cc1`, the AC50 entry was “inactive”. For the molecule `c1cncc(-c2nnc3n2C2(CCCCC2)Cc2ccccc2-3)c1`, the AC50 entry is “inactive”. With `CNc1cc(-c2ccccc2C(F)(F)F)ncn1`, the AC50 entry is “inactive”. On the same count and under the same terms, the same measure for `CC(=O)c1cc(C)ccc1OC(=O)CCN1C(=O)C2C3c4ccccc4C(c4ccccc43)C2C1=O` (centres undefined): “inactive”; for `CCOc1ccc(C(C)=O)cc1N1C(=O)C2C3C=CC(O3)C2C1=O` (centres undefined): “inactive”. The same measure, in the same setting: the same measure for `CC(C)c1ccc2nc3sc(C(=O)N4CCc5ccccc5C4)c(N)c3cc2c1`: “inactive”. In the case of `Cc1ccc(-c2nc3ccccc3o2)cc1NC(=O)Cc1cccs1`, the AC50 result was “inactive”. As for `CC(C)C(NS(=O)(=O)c1cccs1)C(=O)NCCN1CCN(c2ccccc2)CC1` (centres undefined), the AC50 is 14.1 µM (active). As for `CCCn1c(C)nc2c(c1=O)c1nc3ccccc3nc1n2CCC1=CCCCC1`, the AC50 result is “inactive”. On to `CCOC(=O)C(NC(C)=O)C(=O)O` (centres undefined), for which the AC50 result is “inactive”. With `COc1ccc(CNc2ncncc2-c2ccccc2OC)c(OC)c1`, the AC50 is 12.6 µM (active).

For the molecule `O[C@@H](COc1cccc2ccccc12)CN1CCOCC1`, the activity, negative = inhibition is -5.64% [at 11.4 µM] (inactive). Consider `Clc1ccccc1CSc1nnc(/C=C/c2ccccc2)o1`, for which the AC50 result is “inactive”. Take `CC1CCCC(C)N1C(=O)c1cc(-c2ccc(Cl)c(Cl)c2)on1` (centres undefined): the AC50 entry is “inactive”. Regarding `COc1cc(-n2ccnc2SC)c(Cl)cc1Cl`, the AC50 result is “inactive”. Same read-out and setting: the same measure for `COc1cc([C@@H](O)CO)ccc1OS(=O)(=O)O`: “inactive”; for `COCCNC(=O)CCCCCn1c(=S)[nH]c2ccccc2c1=O`: “inactive”; for `CN(C)CCN1C(=O)C(O)=C(C(=O)c2cc3ccccc3o2)C1c1cccc(Br)c1` (centres undefined): “inactive”.

`O=c1c(-c2nc3ccccc3s2)cccn1Cc1ccc(Cl)cc1`: the AC50 entry was “inactive”. Take `COc1cc(N=C(N)N=C(N)N)c2ncccc2c1`: the activity, negative = inhibition is -2.16% [at 11.4 µM] (inactive). For `CCn1c(CC(=O)Nc2ccc(C)cc2)nnc1SCC(=O)Nc1nc(C)cs1`, the AC50 entry is “inactive”.

Turning to `O=C(O)Cn1c(-c2ccccc2)nc2ccccc21`, the AC50 entry was “inactive”. As to `C[C@H]1NC(=O)NC1=O`, the AC50 entry was “inactive”. As to `O=C(NCCCN1CCOCC1)c1cc2c(s1)CSC2`, the AC50 was 1.26 µM (active).

Regarding `CC(=O)OC[C@@H]1O[C@@H](O/N=C2/C[C@@H](O)[C@@H](O)[C@@H]3[C@@H]4C(=O)N(C(C)(C)C)C(=O)[C@H]4CC[C@H]23)[C@H](OC(C)=O)[C@H](OC(C)=O)[C@@H]1OC(C)=O`, the activity, negative = inhibition was 3.1% [at 11.4 µM] (inactive). Still for that read-out and setting: the same measure for `N[C@@H]1[C@@H]2[C@@H]3C[C@H]4N(CC[C@@]14C(=O)C(=O)O)CC3=CCO[C@@H]2CC(=O)O`: -4.74% [at 11.4 µM] (inactive).

For `OC[C@@H]1O[C@@H](N2CCN([C@@H]3O[C@@H](CO)[C@@H](O)[C@H](O)[C@H]3O)CC2)[C@@H](O)[C@H](O)[C@H]1O`, the activity, negative = inhibition is -3.98% [at 11.4 µM] (inactive). Regarding `COc1c2ccoc2nc2c(OC)c(OC[C@H](O)C(C)(C)O)ccc12`, the activity, negative = inhibition is -1.44% [at 25.6 µM] (inactive).

`OCCN(CCO)c1ncnc2nc[nH]c12`: the activity, negative = inhibition is -3.25% [at 11.4 µM] (inactive). Consider `COCCCCC(=NOCCN)c1ccc(C(F)(F)F)cc1`, for which the AC50 is 3.98 µM (active).

Consider `OCCNCCCOc1cccc(Cl)c1Cl`, for which the AC50 was 0.158 µM (active). For the molecule `CCCC[C@H](CC)CN1CN(C[C@@H](CC)CCCC)CC(C)(N)C1`, the AC50 was 1.26 µM (active). For the molecule `Cc1ccccc1Oc1ncnc2sccc12`, the AC50 result is “inactive”.

For the molecule `CC(C)n1cc(/C=C2/SC(=O)N(CC(=O)Nc3ccc4c(c3)OCO4)C2=O)c2ccccc21`, the AC50 result was “inactive”. For the molecule `CCOC(=O)C1=C(C)N=C2c3ccccc3C(=O)C2C1c1ccc(C)cc1` (centres undefined), the AC50 result was “inactive”.

Consider `COc1ccc(C(=O)NC(=S)NC(C)C)cc1Br`, for which the AC50 entry is “inactive”. Turning to `Cc1cccc(C(=O)NNC(=O)C2CCCO2)c1` (centres undefined), the AC50 entry was “inactive”. As for `C=C(CC1([C@@H](NP(=O)(c2ccccc2)c2ccccc2)[C@H]2C[C@@H]2CCCC)CC1)c1ccccc1`, the AC50 result was “inactive”. On to `CCOC(=O)c1c(C)nc2c(c1-c1ccccc1)C(=O)CC(C)(C)C2`, for which the AC50 result is “inactive”. For the molecule `c1csc(CNCCCN2CCOCC2)c1`, the AC50 entry is “inactive”. Same read-out and setting: the result for `O=C(c1ccccc1)N(Cc1ccco1)C1CCS(=O)(=O)C1` (centres undefined) reads “inactive”; that for `CCOc1ccccc1Oc1c(C)oc2cc(OC(=O)c3ccco3)ccc2c1=O`, “inactive”; that for `CC(C)C(=O)Nc1ccc(NC(=O)c2cccnc2)cn1`, “inactive”. Turning to `Cc1nc(SCC(=O)Nc2ccc(N3CCOCC3)cc2)nc(C)c1C`, the AC50 result is “inactive”. Consider `Cc1cc(OCC(F)(F)C(F)(F)C(F)(F)C(F)(F)C(F)(F)C(F)F)nc(N)n1`, for which the AC50 result was “inactive”. Regarding `c1ccc2c3c([nH]c2c1)[C@@H]1[C@H]2CC[C@H]([C@H]4CCCN[C@H]42)N1CC3`, the AC50 was 7.94 µM (active).

As to `O[C@H](C[C@@H]1CCCCN1)c1ccc2c(c1)oc1ccccc12`, the AC50 is 0.1 µM (active). Take `COC(=O)c1sccc1NC(=O)c1cc(-c2ccc(C)cc2C)nc2ccccc12`: the AC50 entry was “inactive”. Take `O=C(NNC(=O)c1ccccc1)C(=O)N1CCCCC1`: the AC50 result is “inactive”. In the case of `c1c[nH]c(CN2CCN(Cc3ncc[nH]3)CC2)n1`, the activity, negative = inhibition was -3.74% [at 11.4 µM] (inactive).

In the case of `Cc1cccc(Nc2ccccc2C(=O)OCC(=O)NCc2ccco2)c1C`, the AC50 entry was “inactive”. On to `CCNc1ncc2nc(-c3ccccc3)c(=O)n(Cc3cccs3)c2n1`, for which the AC50 result was “inactive”. As to `O=c1[nH]ncc2c3ccccc3n(Cc3ccccc3)c12`, the AC50 result is “inactive”.
